Measurements from article PMC3218832.

How the values were obtained:
Test in all cases: protein binding microarray; high values mean tight binding
Conditions in all cases: dsDNA, one strand shown
[1] = biological target: RELARELA (p65 homodimer) (Homo sapiens, UniProt Q04206 1-307)
[2] = biological target: p50p50 homodimer (Homo sapiens, UniProt P19838 7-356)
[3] = biological target: T1, p52p52 homodimer (Homo sapiens, UniProt Q00653 4-332)
T1 sequence: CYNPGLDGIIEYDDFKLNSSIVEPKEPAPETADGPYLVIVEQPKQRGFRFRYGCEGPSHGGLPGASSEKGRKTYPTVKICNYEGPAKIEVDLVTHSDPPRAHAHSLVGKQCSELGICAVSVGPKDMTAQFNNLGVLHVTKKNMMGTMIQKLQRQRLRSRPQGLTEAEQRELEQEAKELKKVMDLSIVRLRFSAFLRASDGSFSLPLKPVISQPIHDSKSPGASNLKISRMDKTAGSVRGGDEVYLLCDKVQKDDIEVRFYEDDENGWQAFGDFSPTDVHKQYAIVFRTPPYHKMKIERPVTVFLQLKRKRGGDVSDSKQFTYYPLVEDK

[4] = biological target: RELA (p65) subunit of heterodimer;p50 subunit (Homo sapiens;Homo sapiens, UniProt Q04206;P19838 1-307;7-356)
[5] = biological target: RELA (p65) subunit of heterodimer;p52 subunit (Homo sapiens;Homo sapiens, UniProt Q04206;Q00653 1-307;4-332)
[6] = biological target: RELB subunit;p50 subunit (Homo sapiens;Homo sapiens, UniProt Q01201;P19838 120-401;7-356)
[7] = biological target: T2, RELB subunit;p52 subunit (Homo sapiens;Homo sapiens, UniProt Q01201;Q00653 120-401;4-332)
T2 sequence 1: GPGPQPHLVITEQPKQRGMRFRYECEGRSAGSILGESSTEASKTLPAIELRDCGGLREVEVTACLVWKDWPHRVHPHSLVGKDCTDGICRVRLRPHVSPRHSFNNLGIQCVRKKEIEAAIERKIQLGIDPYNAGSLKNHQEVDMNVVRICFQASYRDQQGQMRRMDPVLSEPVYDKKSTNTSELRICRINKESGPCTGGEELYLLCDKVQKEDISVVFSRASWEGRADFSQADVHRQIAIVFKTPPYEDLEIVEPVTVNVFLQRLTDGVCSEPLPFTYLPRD
T2 sequence 2: T1 sequence

[8] = biological target: C-Rel subunit;p50 subunit (Homo sapiens;Homo sapiens, UniProt Q04864;P19838 1-285;7-356)
[9] = biological target: T3, C-Rel subunit;p52 subunit (Homo sapiens;Homo sapiens, UniProt Q04864;Q00653 1-285;4-332)
T3 sequence 1: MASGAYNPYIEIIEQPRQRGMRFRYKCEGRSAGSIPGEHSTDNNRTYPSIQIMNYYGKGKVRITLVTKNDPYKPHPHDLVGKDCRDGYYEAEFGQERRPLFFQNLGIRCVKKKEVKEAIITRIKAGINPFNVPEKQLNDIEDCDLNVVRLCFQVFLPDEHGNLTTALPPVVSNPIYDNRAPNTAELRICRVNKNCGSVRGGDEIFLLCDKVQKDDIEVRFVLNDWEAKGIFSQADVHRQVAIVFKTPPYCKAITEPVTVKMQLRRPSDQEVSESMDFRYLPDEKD
T3 sequence 2: T1 sequence

p50p50 homodimer, sequence (P19838 7-356): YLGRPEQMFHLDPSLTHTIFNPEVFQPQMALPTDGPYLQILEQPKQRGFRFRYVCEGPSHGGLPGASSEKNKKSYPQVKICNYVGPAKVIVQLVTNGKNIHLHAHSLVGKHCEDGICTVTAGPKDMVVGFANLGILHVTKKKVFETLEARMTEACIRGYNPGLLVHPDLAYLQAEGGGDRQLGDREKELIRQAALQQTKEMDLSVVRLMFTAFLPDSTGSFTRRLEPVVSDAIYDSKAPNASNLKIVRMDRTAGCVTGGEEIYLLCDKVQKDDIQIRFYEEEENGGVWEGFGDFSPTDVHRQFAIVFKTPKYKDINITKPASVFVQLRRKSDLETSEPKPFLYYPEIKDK
RELA (p65) subunit of heterodimer;p50 subunit, sequence (Q04206 1-307, chain 1 of 2): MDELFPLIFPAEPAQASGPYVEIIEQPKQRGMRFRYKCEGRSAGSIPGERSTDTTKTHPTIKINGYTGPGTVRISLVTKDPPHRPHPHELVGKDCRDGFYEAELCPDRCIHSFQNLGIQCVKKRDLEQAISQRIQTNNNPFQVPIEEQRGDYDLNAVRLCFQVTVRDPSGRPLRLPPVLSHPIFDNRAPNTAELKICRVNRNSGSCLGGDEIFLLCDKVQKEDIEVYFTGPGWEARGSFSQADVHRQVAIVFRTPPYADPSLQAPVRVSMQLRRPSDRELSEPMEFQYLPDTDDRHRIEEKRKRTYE
RELA (p65) subunit of heterodimer;p50 subunit, sequence (P19838 7-356, chain 2 of 2): as the sequence (P19838 7-356) above
RELARELA (p65 homodimer), sequence (Q04206 1-307): as the sequence (Q04206 1-307, chain 1 of 2) above

Sequence	binding signal [1] [z-score]	binding signal [2] [z-score]	binding signal [3] [z-score]	binding signal [4] [z-score]	binding signal [5] [z-score]	binding signal [6] [z-score]	binding signal [7] [z-score]	binding signal [8] [z-score]	binding signal [9] [z-score]
GAGAAGCCCCT	-0.384	1.19	1.26	1.3	1.14	1.22	1.41	0.87	0.78
AAAGATGTCCC	0.336	0.646	0.345	0.492	0.185	0.741	0.487	0.497	-0.0919
CAGTTTATCCC	0.419	-0.117	0.0692	-0.133	-0.195	-0.213	-0.287	0.0891	-0.0511
GGGTAGTTCCT	0.746	0.495	0.541	0.394	0.345	-0.0983	0.0547	0.249	0.583
GAAGATTTCCT	0.421	-0.715	-0.513	-0.241	-0.568	-0.764	-0.77	-0.169	-0.383
CAGAAGGCCCC	-0.908	-0.224	-0.259	-0.114	-0.223	-0.248	-0.262	-0.241	-0.183
CAAGGCCCCCT	-1.53	0.645	0.212	0.0559	0.254	0.314	0.508	-0.126	-0.139
GGGATTCTCCC	2.28	0.737	2.84	1.59	2.15	2.01	1.67	1.41	2
GGAAAGATCCT	-0.0836	-1.25	-0.674	-0.749	-0.654	-0.932	-0.789	-0.978	-0.449
GGAAATCCCCT	3.63	1.5	3.23	3.21	3.34	2.45	3.27	3.04	3.88
CGAGGGCCCCC	-0.934	0.101	-0.0825	0.0405	-0.0107	0.199	0.202	-0.0359	0.137
CGGGGACCCCT	-0.0408	0.724	0.639	0.43	0.693	0.578	0.906	0.478	-0.0336
GGAGAACCCCC	0.892	1.01	1.75	1.88	1.77	1.42	1.59	1.21	1.74
AGGTATTTCCC	2.88	0.816	2.74	1.5	2.11	1.27	1.85	1.43	2.34
AGAAGATTCCT	0.055	-1.1	-0.567	-0.642	-0.681	-0.914	-0.843	-0.495	-0.373
CGGTTGCTCCT	-0.357	-1.5	-0.686	-0.927	-0.989	-1.09	-0.904	-1.44	-1
AGGAAACTCCT	2.04	-0.999	-0.404	-0.105	-0.54	-0.699	-0.839	-0.168	-0.211
CAATAGCCCCT	-0.581	1.17	0.673	0.506	0.808	0.574	0.89	0.189	0.555
CAGGAACTCCC	1.07	0.648	0.144	0.636	0.288	0.322	0.116	0.424	0.208
AAGTGTGTCCT	-0.0699	-1.1	-0.57	-0.888	-0.62	-0.808	-0.709	-0.908	-0.763
